The list is not random: actives were taken first. Their share in the collection is about 10%.
FLuc inh: Photinus pyralis luciferase inhibition. P08659. 76,000 compounds, 2.5% hits. purified P. pyralis luciferase, luminescence, biochemical. Potency, µM (top dose mostly 115 µM), hits mostly inhibitors; further: nearly all actives have a fitted effect of over 65% in size
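Inhibitors were tested against purified firefly luciferase in a biochemical, low-substrate format (both substrates at 10uM) and luminescence measured with a CCD imager.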
GPT2 inh: inhibitors of human GPT2 alanine aminotransferase; Q8TD30; Potency, µM (doses to about 57.7 µM), actives largely listed as inhibitors; 100,000 compounds, 0.25% hits; Recombinant GPT2, coupled pyruvate oxidase/HRP Amplex Red fluorescence; further: nearly all actives have a fitted effect of over 60% in size
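GPT2 10ng/uL, a-KG 250uM, L-Ala 2mM, HEPES pH7.5 + 0.0001% Tween; 30 min RT. Then Amplex mix (PO/HRP/ThPP), 30 min RT dark, fluorescence. AOA 50uM used as positive control.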
HEK293 tox: HEK 293 cell cytotoxicity | HEK 293 viability, ATP luminescence (CellTiter-Glo), 48-72 h | Potency, µM (highest dose often 115 µM), most hits filed as inhibitors | 94,000 compounds, 6.6% hits | AID 1345083; further: nearly all actives have a fitted effect of over 60% in size
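Luminescence from cellular ATP, measured with CellTiter-Glo, indicates HEK 293 viability. Cells plated at 250 cells/well are treated with compound for 48 or 72 hr at 37 degree Celsius before reagent addition.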
NIH3T3 tox: cytotoxic compounds in NIH 3T3 cells; NIH 3T3 viability, CellTiter-Glo ATP luminescence, 48-72 h; Potency, µM (series often up to 96.7 µM), actives largely listed as inhibitors; 94,000 compounds, 4.3% hits; further: nearly all actives have a fitted effect of over 55% in size
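Luminescent ATP readout (CellTiter-Glo, 10 min RT) after 48 or 72 hr compound exposure of NIH 3T3 cells seeded at 400 cells/well in 1536-well format; quantitative HTS.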
NPR1 antag: antagonists of human natriuretic peptide receptor Npr1. 76,000 compounds, 1.6% hits. Potency, µM (doses to about 46.3 µM), actives largely listed as inhibitors. HEK293 hNpr1 GloSensor cGMP, ANP-stimulated luminescence. P16066; calls by dose curve; further: nearly all actives have a fitted effect of over 60% in size
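HEK293 cells stably expressing human Npr1 and cGMP GloSensor pGS-40F, loaded 2 h with 2% GloSensor reagent, given compound 30 min at room temperature. Luminescence read before and 20 min after 0.1 nM hNppA.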
NPR1 antag cnf: hNpr1 antagonism, confirmation assay | shares compounds with NPR1 antag | HEK293 hNpr1 cGMP GloSensor luminescence, ANP-stimulated | Potency, µM (doses to about 57.6 µM), actives largely listed as inhibitors | 1,400 compounds, 76% hits | AID 1347044; calls by dose curve; further: nearly all actives have a fitted effect of over 70% in size
NPR2 antag: selectivity test of Npr1 antagonists against human Npr2; shares compounds with NPR1 antag; HEK293 hNpr2 GloSensor cGMP luminescence, CNP-stimulated; Potency, µM (top dose mostly 57.6 µM), usual class: inhibitors; 1,400 compounds, 67% hits; calls by dose curve; further: nearly all actives have a fitted effect of over 70% in size
FLuc counter: inhibits firefly luciferase, false Npr1 antagonist flag; Potency, µM (top dose mostly 57.6 µM), usual class: inhibitors; AID 1347047; purified FLuc enzyme, luminescence, Km substrate; shares compounds with NPR1 antag; 1,400 compounds, 0.7% hits
GloSensor cGMP: counter-screen for Npr1 antagonists: GloSensor control cell line | shares compounds with NPR1 antag | HEK293 GloSensor cGMP, SNP-stimulated, luminescence | Potency, µM (highest dose often 57.6 µM), usual class: inhibitors | 1,400 compounds, 69% hits; calls by dose curve; further: nearly all actives have a fitted effect of over 70% in size
Large screens that a line does not name were inactive (follow-up assays come after a bar, where shown). Unless noted, the call rests on the fitted dose curve; in most records, active means well fitted curve in the direction sought with a large enough effect; inconclusive means small, poorly fitted or top-dose-only effect, or another doubt; inactive means no such curve, though single readings can be large; an effect the other way counts as inactive or inconclusive.

CCC(Cn1cnc(-c2ccccc2)c1-c1ccc(C#N)cc1)N1CCN(C)CC1 (stereo not given)	HEK293 tox 79µM, NIH3T3 tox inconclusive, NPR1 antag 11µM | NPR1 antag cnf 24µM | NPR2 antag 17µM | FLuc counter inactive | GloSensor cGMP inactive
O=C(Cc1ccsc1)NC1CCc2nnc(C3CC3)n2CC1 (stereo not given)	HEK293 tox inconclusive
Fc1ccc(CN2CCOC[C@H]2c2ncc(-c3ccc(F)cc3F)[nH]2)cc1	HEK293 tox 79.4µM, NIH3T3 tox inconclusive, NPR1 antag inconclusive | NPR1 antag cnf inconclusive | NPR2 antag inconclusive | FLuc counter inactive | GloSensor cGMP inconclusive
CC(C)(C)C(=O)N[C@H]1C[C@@H](Cc2cc(-c3ccccc3)on2)C1(C)C	FLuc inh inconclusive, HEK293 tox inconclusive, NIH3T3 tox inconclusive, NPR1 antag inconclusive
Fc1cccc(-c2cnc([C@@H]3COCCN3Cc3ccccc3)[nH]2)c1	HEK293 tox inconclusive, NIH3T3 tox inconclusive
O=C1NC2(Cc3ccccc31)CN(CC1CCNCC1)C2	none (no result: FLuc inh, NPR1 antag)
CCNC(=O)N1CCC(C2CCN(C(C)=O)CC2)C1 (stereo not given)	none
CCn1nc(C)c(CNC(=O)c2cc(COc3ccc4ncccc4c3)on2)c1C	HEK293 tox inconclusive, NIH3T3 tox inconclusive, NPR1 antag 10µM | NPR1 antag cnf 22µM | NPR2 antag 19µM | FLuc counter inactive | GloSensor cGMP 17µM
COc1ccccc1Nc1ncc2c(n1)CN(C(=O)c1ccc(Cl)cc1)CCN2	HEK293 tox inconclusive, NIH3T3 tox inconclusive
Nc1nc(C2CC(O)C2)cc(N2CCC(OCc3ccccn3)CC2)n1 (stereo not given)	NIH3T3 tox inconclusive
O=C(N[C@H]1CCOC[C@H]1C1CCOCC1)c1ccc(-n2ccnc2)cc1	none
CC(=O)Oc1ccccc1C(=O)Nc1ccc2c(c1)CN(CCc1ccc(F)cc1)C(=O)C(C)O2 (stereo not given)	HEK293 tox inconclusive, NIH3T3 tox 25µM, NPR1 antag 16µM | NPR1 antag cnf 24µM | NPR2 antag 24µM | FLuc counter inactive | GloSensor cGMP 24µM
COc1cccc(-c2ccccc2NC(=O)C2CCN(Cc3cc(OC)ccc3O)CC2)c1	GPT2 inh inconclusive, HEK293 tox 18µM, NIH3T3 tox inconclusive, NPR1 antag inconclusive | NPR1 antag cnf 24µM | NPR2 antag inconclusive | FLuc counter inactive | GloSensor cGMP 27µM
CC(C)NC(=O)NC1CC2(CCN(C(=O)CCCN(C)C)CC2)c2ccccc21 (stereo not given)	none (no result: FLuc inh, NPR1 antag)
COc1ccc(C2Cn3nnc(C(=O)N4CCC(C(=O)NC5CCCC5)CC4)c3CO2)cc1 (stereo not given)	none
COc1cccc(N2CCN(c3nc(C(=O)NCc4ccccc4F)cs3)CC2)c1	GPT2 inh inconclusive, HEK293 tox 45µM, NIH3T3 tox inconclusive, NPR1 antag 13µM | NPR1 antag cnf 27µM | NPR2 antag inconclusive | FLuc counter inactive | GloSensor cGMP inconclusive
Cc1cccc(CN2CCCn3nc(C)c(-c4ccccc4-c4ccccc4)c32)n1	HEK293 tox inconclusive, NIH3T3 tox 13µM, NPR1 antag 16µM | NPR1 antag cnf 11µM | NPR2 antag 28µM | FLuc counter inactive | GloSensor cGMP 7.9µM

Source: PubChem
